Drawing on the supplement of paper PMC4894684, this text covers parasite growth for 38 compounds.

Structures can show the parent of a compound that is named as a salt. ± gives the standard deviation of the averaged measurements.

In the assay the test system is Toxoplasma gondii RH (in HFF). In words: parasite growth relative to the screen mean (all compounds = 100%); higher = less inhibition of parasite growth. The conditions noted are these: 5 µM; 72 h; oxygen 21 %. Put shortly:
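Each value is parasite growth expressed against the screen mean, averaged over two screens, where the mean of all compounds = 100%. The screen used 5 µM final compound on confluent human foreskin fibroblasts infected with RH β-Gal–GFP Toxoplasma (MOI 1:5) within 2 h and grown 72 h at 21% O2. Parasite number was measured by a CPRG β-Gal assay against in-plate standard curves.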
Compound `CC1=C(/C=C/C(C)=C/C=C/C(C)=C/C(=O)Nc2ccc(O)cc2)C(C)(C)CCC1` [Fenretinide] gave a parasite growth of 38 ± 8.6%. As to `Cc1cc(C)c(S(=O)(=O)Nc2cccc(C(F)(F)F)c2)c(C)c1`, the parasite growth amounted to 169 ± 30%. For `Brc1c(NC2=NCCN2)ccc2nccnc12` [UK 14,304 tartrate] the value was 101 ± 27%; for `NC[C@@H]1O[C@H](C23CC4CC(CC(C4)C2)C3)Cc2c1ccc(O)c2O`, 89.5 ± 18%; for `O=C(O)c1cc(=O)c2c(Cl)cc(Cl)cc2[nH]1` [5,7-Dichlorokynurenic acid], 136 ± 26%. `COc1ccc2c3c1O[C@H]1C[C@@H](O)C=C[C@@]31CCN(C)C2` [Galanthamine hydrobromide] returned a parasite growth of 138 ± 30%. Then `CCN(CC)CCCC(C)Nc1nc(C)cc(Nc2ccc3nc(C)cc(N)c3c2)n1` (stereo not drawn), with 127 ± 2.7%. The compound `CC[C@H](C)C(=O)O[C@H]1C[C@@H](C)C=C2C=C[C@H](C)[C@H](CC[C@@H]3C[C@@H](O)CC(=O)O3)[C@H]21` [Lovastatin] registered a parasite growth of 128 ± 17%.

`CC(=O)N1CCN(C)CC1` [1-Acetyl-4-methylpiperazine hydrochloride] yielded a parasite growth of 109 ± 40%. `CCCCC#Cc1nc(NC)c2ncn([C@@H]3O[C@H](CO)[C@@H](O)[C@H]3O)c2n1`: the parasite growth came to 143 ± 8.2%. In turn, `CN(CC[C@@H](Oc1ccc(-c2ccccc2)cc1)c1ccc(F)cc1)CC(=O)O` [ALX 5407 hydrochloride] showed a parasite growth of 136 ± 5.8%. Turning to `O=S(=O)(c1ccccc1)N(CC(F)(F)F)c1ccc(C(O)(C(F)(F)F)C(F)(F)F)cc1`, the parasite growth turned out to be 132 ± 5.8%. As for `O=C(Nc1ccc(C(F)(F)F)cn1)N1CCN(c2ncccc2C(F)(F)F)CC1`, the parasite growth worked out at 135 ± 6.2%. In turn, `O=C(O)CCCc1ccccc1` [sodium 4-Phenylbutyrate] gave a parasite growth of 64.6 ± 3.4%. Take `O=C(Nc1ccncc1)c1cc([N+](=O)[O-])ccc1Cl`: the parasite growth was under 0%. `CN(Cc1cnc2nc(N)nc(N)c2n1)c1ccc(C(=O)N[C@@H](CCC(=O)O)C(=O)O)cc1` [Methotrexate] registered a parasite growth of 161 ± 27%. `Cc1nc2sccn2c(=O)c1CCN1CCC(=C(c2ccccc2)c2ccc(F)cc2)CC1` yielded a parasite growth of 106 ± 24%.

`CC1(C)C[C@@H]1C(=O)N/C(=C\CCCCSC[C@H](N)C(=O)O)C(=O)O` [Cilastatin sodium]: the parasite growth amounted to 117 ± 14%. Take `O=C(O)Cc1ccc(OCCNC[C@H](O)c2ccccc2)cc1` [ZD 2079 hydrochloride]: the parasite growth came to 119 ± 12%.

For the compound `O=C1NC(=O)C(c2ccccc2[N+](=O)[O-])=C1Nc1ccc(O)c(Cl)c1`, the parasite growth came to 155 ± 3.7%.

Consider `Oc1cc2c(c(Cl)c1O)CCNCC2c1ccccc1` (stereo not drawn), for which the parasite growth was determined as 103 ± 32%. For `N=C(N)N/N=C/c1c(Cl)cccc1Cl` [Guanabenz acetate] the value was 99.52 ± 0.3%; for `O=C1OC(OC(=O)c2cccnc2Nc2cccc(C(F)(F)F)c2)c2ccccc21` (stereo not drawn) [Talniflumate], 113 ± 28%.

With `CN1CCN(C2=Nc3cc(Cl)ccc3Nc3ccccc32)CC1` [Clozapine], the parasite growth came to 178 ± 40%.

With `CC1(C)Oc2ccc(C#N)cc2[C@@H](N2CCCC2=O)[C@@H]1O` [Levcromakalim], the parasite growth was 158 ± 31%. For `CC(C1=C(CCN(C)C)Cc2ccccc21)c1ccccn1` (stereo in doubt) [(S)-(+)-Dimethindene maleate] the value was 83.1 ± 56%; for `N[C@@H](CC(=O)Nc1ccc(Oc2cc(F)c(F)cc2Br)cc1)C(=O)O`, 149.3 ± 0.68%; for `CCc1cc(C(C)=O)c(O)cc1OCCCCCC(C)(C)c1nn[nH]n1`, 111 ± 4.1%. As to `CC(C)CC(NC(=O)OCC1c2ccccc2-c2ccccc21)C(=O)O` (stereo not drawn), the parasite growth stood at 59.8 ± 23%. `CCN(Cc1ccncc1)C(=O)C(CO)c1ccccc1` (stereo not drawn) [Tropicamide]: the parasite growth amounted to 111 ± 11%. `COC(=O)Nc1ccc2[nH]cc(CCNC(C)=O)c2c1` gave a parasite growth of 81 ± 2.9%. Then `NC(=O)CNCCC(c1ccccc1)c1ccccc1` [N20C hydrochloride], with 71.4 ± 14%; and `Cc1noc(NS(=O)(=O)c2cccc3c(N(C)C)cccc23)c1C`, with 59.8 ± 11%. Compound `CS(=O)(=O)Nc1ccc([N+](=O)[O-])cc1Oc1ccccc1` [Nimesulide] yielded a parasite growth of 98.5 ± 4.5%.

On to `Cc1ccc2c(c1)c1c3n2CCNC3CCC1` (stereo not drawn) [Pirlindole mesylate], for which the parasite growth worked out at 152 ± 16%. For `CCOC(=O)c1ccc(OC(=O)CCCCCNC(=N)N)cc1` [Gabexate mesylate] the value was 144 ± 6.4%. For `CC1Nc2ccc(Cl)cc2S(=O)(=O)N1` (stereo not drawn) the value was 105 ± 84%; for `CC[N+](CC)(CC)CCOc1ccc(/C=C/c2ccccc2)cc1`, 99.2 ± 19%.
